Assay outcomes from PubChem BioAssay.
Only some compounds are listed: those with a hit (about 5.7% of all), similar ones and a draw of the others.
TGFb inhibitor: qHTS for Inhibitors of TGF-b; HepG2 CAGA-GFP TGF-b/SMAD3 reporter, GFP fluorescence, 18 h; TGF-beta stimulated, 500 pg/mL final; Potency, µM (top dose mostly 46.1 µM), without a hit: at the top dose activity, negative = inhibition, hits mostly inhibitors; 410,000 tested, 1.2% active; AID 588855, 2011; note: potency is the fitted concentration of half-maximal effect; % is set by controls: 0 for no effect and ±100 for the full control effect; nearly all actives have a fitted effect of over 65% in size
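HEPG2 CAGA-GFP cells (1000/well, DMEM with 1% FBS) were pre-incubated 2 h at 37 degrees C, given compound by pin tool, then stimulated with TGF-beta at 500 pg/mL final for 18 h before per-cell GFP fluorescence imaging.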
ATXN2 expr inh: Primary qHTS for Inhibitors of ATXN expression; Potency, µM (series often up to 57 µM), for the others: top-dose activity change, negative = inhibition, usual class: inhibitors; 360,000 tested, 0.72% active; HEK-293 ATXN2-luciferase reporter, luminescence, 24 h; note: potency is the fitted concentration of half-maximal effect; % is set by controls: 0 for no effect and ±100 for the full control effect; nearly all actives have a fitted effect of over 55% in size
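ATXN2-luciferase reporter cells (luciferase flanked by upstream and downstream ATXN2 gene portions) were treated 24 h at 37 °C with compounds at up to 57 uM. SteadyGlo luminescence gave expression; GF-AFC fluorescence gave viability.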
HepG2 tox-1: qHTS for Inhibitors of TGF-b: Cytotox Counterscreen; HepG2 CAGA-GFP viability, ATP luminescence, 18 h; Potency, µM (series often up to 46.1 µM), for the others: top-dose activity change, negative = cytotoxicity, actives largely listed as cytotoxic; 410,000 tested, 0.76% active; note: potency is the fitted concentration of half-maximal effect
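CellTiter-Glo luminescence gave cytotoxicity after 18 hours at 37 degrees C. The cells were HepG2 CAGA-GFP in 1% FBS DMEM, stimulated with 500 pg/mL TGF-beta after compound addition. %Activity was normalised to no-cell wells (complete cell-killing) and DMSO (no toxicity), and curves were fitted and classified.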
IL1B secr inh: qHTS for Inhibitors of Inflammasome Signaling: IL-1-beta AlphaLISA Primary Screen; 360,000 tested, 4.7% active; AID 743279, 2014; activity change, % at 57.5 µM; THP-1 LPS/ATP IL-1B secretion, AlphaLISA, 16 h; active compounds read low; in the data active = activity change below about -50%; inconclusive = mostly about -30% to -49%; note: % is set by controls: 0 for no effect and ±100 for the full control effect
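THP-1 cells pretreated 1 hr with compounds (up to 57.5 uM final), then stimulated with LPS (250 ng/mL final) plus ATP (1.25 mM final); secreted IL-1B measured by AlphaLISA after 16 hr, decreased signal indicating inhibition.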
ATXN viability: Viability Counterscreen for Primary qHTS for Inhibitors of ATXN expression | S2 cells (HEK-293 line with an ATXN2-luciferase reporter) viability, CellTiter-Fluor protease fluorescence, 24 h | 400,000 tested, 0.49% active | Potency, µM (top dose mostly 56.7 µM), actives largely listed as cytotoxic; note: potency is the fitted concentration of half-maximal effect; nearly all actives have a fitted effect of over 40% in size
TGFb confirm: qHTS for Inhibitors of TGF-b: Confirmation of Cherry Picks; shares compounds with TGFb inhibitor; HepG2 CAGA-GFP TGF-b reporter, GFP fluorescence, 18 h; cells stimulated with TGF-beta, 500 pg/mL; Potency, µM (series often up to 46.1 µM), without a hit: at the top dose activity, negative = inhibition, most hits filed as inhibitors; 1,600 tested, 63% active; AID 720534, 2013; note: potency is the fitted concentration of half-maximal effect; % is set by controls: 0 for no effect and ±100 for the full control effect; nearly all actives have a fitted effect of over 65% in size
HepG2 tox-2: qHTS for Inhibitors of TGF-b: Cytotox Counterscreen for Cherry Picks; shares compounds with TGFb inhibitor; HepG2 CAGA-GFP viability, ATP luminescence, 18 h; cells stimulated with TGF-beta, 500 pg/mL; Potency, µM (titrated, usually from 46.1 µM), without a hit: at the highest dose activity, negative = cytotoxicity, hits mostly inhibitors; 1,600 tested, 27% active; AID 720535, 2013; note: potency is the fitted concentration of half-maximal effect; % is set by controls: 0 for no effect and ±100 for the full control effect; nearly all actives have a fitted effect of over 70% in size
CCL64 TGFb inh: qHTS for Inhibitors of TGF-b: CCL64 Cells Orthogonal Assay for Cherry Picks. shares compounds with TGFb inhibitor. CCL64 CAGA-GFP reporter, TGF-b stimulated, GFP fluorescence, 18 h. AID 720536, 2013. Potency, µM (top dose mostly 46.1 µM), without a hit: top-dose activity, negative = inhibition, usual class: inhibitors. 1,600 tested, 41% active; note: potency is the fitted concentration of half-maximal effect; nearly all actives have a fitted effect of over 65% in size
TGFb COP inh: qHTS for Inhibitors of TGF-b: Hit Validation in HepG2 Cells using COP promoter; AID 720537, 2013; Potency, µM (titrated, usually from 46.1 µM), without a hit: top-dose activity, negative = inhibition, usual class: inhibitors; HepG2 COP-GFP TGF-b reporter, GFP fluorescence, 18 h; cells stimulated by added recombinant TGF-beta; 1,600 tested, 3% active; shares compounds with TGFb inhibitor; note: potency is the fitted concentration of half-maximal effect; nearly all actives have a fitted effect of over 70% in size
* = called active by the depositor; i = inactive; ? = inconclusive; nt = no result given. Unless noted, calls come from the whole dose curve; as a rule, active = well fitted curve in the direction sought with a large enough effect; inconclusive = small, poorly fitted or top-dose-only effect, or another doubt; inactive = no such curve, though single readings can be large; an effect the other way counts as inactive or inconclusive.

SMILES	TGFb inhibitor	ATXN2 expr inh	HepG2 tox-1	IL1B secr inh	ATXN viability	TGFb confirm	HepG2 tox-2	CCL64 TGFb inh	TGFb COP inh
NC(=O)c1oc2ccccc2c1NC(=O)c1ccc([N+](=O)[O-])o1	7.1µM*	?	-31%	-91*	?	4.6µM*	23µM*	?	51%
COC(=O)c1cc2sccc2n1CC(=O)N1CCCc2ccccc21	?	2%	-13%	-8	?	nt	nt	nt	nt
Cc1ccc(S(=O)(=O)N(CC(=O)Nc2ccc(Cl)c([N+](=O)[O-])c2)C2CCCCC2)cc1	10µM*	2%	-14%	-3	i	?	-23%	?	28%
Cc1ccc(NC(=O)Nc2nnc(-c3ccncc3)s2)cc1C	7.9µM*	-34%	-44%	-25	i	9.2µM*	?	?	27%
Cc1ccc(NC(=O)N2CCC(CN3CCCCCC3)CC2)c(Cl)c1	-1%	nt	4%	nt	nt	nt	nt	nt	nt
O=C(CCN1CCOCC1)c1ccc2c(c1)OCCO2	10µM*	-6%	-99%	-7	i	21µM*	23µM*	?	?
COc1ccc(/C=C(\C#N)c2nc3ccccc3[nH]2)cc1O	-21%	31%	-11%	?	?	nt	nt	nt	nt
Cc1snc(S(=O)(=O)/C(C#N)=N\Nc2ccccc2)c1C#N	2%	0%	-18%	25	i	nt	nt	nt	nt
O=C(Nc1ccccn1)c1nc(-c2ccccc2)n(-c2ccccc2)n1	3%	22%	-7%	-20	i	nt	nt	nt	nt
COc1ccc2oc(=Nc3cc(F)ccc3F)c(C(N)=O)cc2c1	8.9µM*	-30%	-7%	-4	i	?	0%	-6%	22%
CCCC[C@H]1CCCO[C@@](C(=O)NCCN2CCOCC2)(C(F)(F)F)C1	-23%	nt	-6%	nt	nt	nt	nt	nt	nt
CCOC(=O)C1=C(C)NC(C)=C(C(=O)OCC)C1c1cn(-c2ccccc2)nc1-c1ccco1	9%	-16%	-20%	-18	i	nt	nt	nt	nt
CCOC(=O)Nc1nc(-c2ccccc2)c(C(=O)c2ccc(Cl)cc2)s1	8.9µM*	-12%	16%	36	?	7.3µM*	-9%	9.2µM*	3%
Oc1ccccc1-c1nc(NCc2cccnc2)c2ccccc2n1	20µM*	?	-21%	?	i	?	?	?	17%
Cc1c(Cl)cccc1N1C(N)=C(C#N)C(c2cc(CN3CCOCC3)cs2)C2=C1CCCC2=O (centres undefined)	-4%	4%	-21%	nt	i	nt	nt	nt	nt
COc1ccc2cc(-c3ccccc3F)ncc2c1	?	67%	-31%	67	i	-9%	-21%	0%	9%
CCc1ccc(C2C(C(=O)Nc3ccccc3OC)=C(C)Nc3c(C(=O)Nc4ccc(C)cc4)cnn32)cc1 (centres undefined)	-19%	nt	-20%	nt	nt	nt	nt	nt	nt
CC(C)C[C@@H](CN1CCCC1CN1C(=S)NC[C@@H]1Cc1ccc(O)cc1)N1C[C@H](Cc2ccc(O)cc2)N(CC2CCCCCC2)C1=S (some centres undefined)	5.6µM*	?	-111%	-83*	28µM*	21µM*	?	13µM*	?
Cc1cc(Nc2ccc(Cl)cc2)nc(N)n1	-19%	35%	-29%	22	i	nt	nt	nt	nt
COc1ccc(C(=O)NCCN(C)C)c2nc3ccccc3cc12	7.1µM*	3.4µM*	9%	-99*	?	10µM*	4.6µM*	?	39%
CCC(C)NS(=O)(=O)c1ccc(S(=O)(=O)N2CC=C(c3ccc(F)cc3)CC2)cc1 (centres undefined)	8.9µM*	-29%	-32%	-26	i	?	-16%	?	15%
CCC1=C(CC2NCCc3ccccc32)CC2c3cc(OC)c(OC)cc3CCN2C1 (centres undefined)	2.8µM*	8.9µM*	-29%	-92*	?	1.5µM*	?	5.2µM*	22%
CN1CCN(Cc2cc(COCc3ccccc3)c3cccnc3c2O)CC1	4.5µM*	4µM*	-30%	-97*	?	-18%	?	7.3µM*	5%
CCCCCCCCOC(=O)c1cc([N+](=O)[O-])c(Sc2ncnc3nc[nH]c23)c([N+](=O)[O-])c1	7.1µM*	?	13µM*	-71*	nt	21µM*	8.2µM*	5.8µM*	?
Cc1ccc(SC2=C(N(C)C)C(=O)c3ccccc3C2=O)cc1	10µM*	?	-50%	-64*	?	?	-21%	21µM*	43%
CCOC(=O)c1sc(NC(=O)c2cc3c(s2)CCC(C)C3)nc1C (centres undefined)	-2%	-22%	-23%	-4	i	nt	nt	nt	nt
CCCn1c(C(C)Nc2nc(-c3ccc(C)cc3)cs2)nc2ccccc21 (centres undefined)	11µM*	-15%	-16%	9	?	?	?	?	43%
